Screens deposited in PubChem BioAssay by National Center for Advancing Translational Sciences (NCATS).
Shown are actives, neighbours in structure and some others; about 15% of the full set was active somewhere.
TDP1 cell CPT: DT40-hTDP1 cell growth loss with CPT. chicken DT40 Tdp1-/-;hTDP1 cells + 20 nM CPT, ATP luminescence, 48 h. Potency, µM (titrated, usually from 46.2 µM), actives largely listed as inhibitors. 420,000 compounds, 12% hits. AID 686979; note: nearly all actives have a fitted effect of over 55% in size
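Cell growth measured by CellTiter-Glo luminescence after a minimum 48 h, 37 C compound exposure with 20 nM CPT in Tdp1-knockout DT40 cells stably expressing hTDP1, seeded 400/well; qHTS titration format.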
TDP1 cell noCPT: qHTS for Inhibitors of human tyrosyl-DNA phosphodiesterase 1 (TDP1): qHTS in cells in absence of CPT; DT40 Tdp1-/- hTDP1 cells, no CPT, ATP luminescence, 48 h; Potency, µM (top dose mostly 46.2 µM), actives largely listed as inhibitors; 420,000 compounds, 15% hits; AID 686978, 2013; note: nearly all actives have a fitted effect of over 55% in size
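Growth kinetics read by CellTiter-Glo luminescence after ≥48 hr at 37 °C. Cells: DT40 Tdp1-/- stably carrying human TDP1, 400 per well, compound exposure in the absence of CPT (DMSO vehicle).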
RORg inh: inhibitors of mouse ROR gamma transcriptional activity; Drosophila S2 Gal4-RORgamma UAS-luciferase reporter, 20 h; AID 2551; Potency, µM (highest dose often 53.6 µM), most hits filed as inhibitors; 310,000 compounds, 5.4% hits; note: nearly all actives have a fitted effect of over 60% in size
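Compounds are pin-transferred onto Drosophila Schneider cells expressing a copper-inducible Gal4–ROR gamma transactivation domain fusion. After 1 hr, copper sulfate is added to 700 uM final; luciferase is read 20 hr later.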
ELG1 DNA repair: blocks ELG1-dependent DNA repair in HEK293T cells. 330,000 compounds, 2.3% hits. Potency, µM (doses to about 46.1 µM), hits mostly inhibitors. HEK293T ELG1-luciferase reporter, luminescence, 16 h; DNA damage induced by 5-fluorouridine; note: nearly all actives have a fitted effect of over 55% in size
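Luminescence from the luciferase reporter, measured 30 min after ONE-Glo reagent at room temperature, was the read-out. Beforehand, 2,000 cells per well were exposed for 16 hr at 37 °C to 5-fluorouridine together with compound or vehicle.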
VP16 counter: inhibits Gal4-VP16 luciferase reporter, ROR gamma counter-screen. 310,000 compounds, 3.5% hits. Potency, µM (series often up to 53.6 µM), hits mostly inhibitors. Drosophila S2 Gal4-VP16 UAS-luciferase, luminescence, 20 h;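 note: Gal4-VP16 expression switched on by copper sulfate through the metallothionein promoter; nearly all actives have a fitted effect of over 50% in size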
12-LOX inh: blocks human arachidonate 12S-lipoxygenase | 580,000 compounds, 1.1% hits | AID 1671190 | P18054 | purified 12hLO, xylenol orange hydroperoxide absorbance | Potency, µM (doses to about 108 µM), usual class: inhibitors
Target sequence (P18054 whole entry, looked up): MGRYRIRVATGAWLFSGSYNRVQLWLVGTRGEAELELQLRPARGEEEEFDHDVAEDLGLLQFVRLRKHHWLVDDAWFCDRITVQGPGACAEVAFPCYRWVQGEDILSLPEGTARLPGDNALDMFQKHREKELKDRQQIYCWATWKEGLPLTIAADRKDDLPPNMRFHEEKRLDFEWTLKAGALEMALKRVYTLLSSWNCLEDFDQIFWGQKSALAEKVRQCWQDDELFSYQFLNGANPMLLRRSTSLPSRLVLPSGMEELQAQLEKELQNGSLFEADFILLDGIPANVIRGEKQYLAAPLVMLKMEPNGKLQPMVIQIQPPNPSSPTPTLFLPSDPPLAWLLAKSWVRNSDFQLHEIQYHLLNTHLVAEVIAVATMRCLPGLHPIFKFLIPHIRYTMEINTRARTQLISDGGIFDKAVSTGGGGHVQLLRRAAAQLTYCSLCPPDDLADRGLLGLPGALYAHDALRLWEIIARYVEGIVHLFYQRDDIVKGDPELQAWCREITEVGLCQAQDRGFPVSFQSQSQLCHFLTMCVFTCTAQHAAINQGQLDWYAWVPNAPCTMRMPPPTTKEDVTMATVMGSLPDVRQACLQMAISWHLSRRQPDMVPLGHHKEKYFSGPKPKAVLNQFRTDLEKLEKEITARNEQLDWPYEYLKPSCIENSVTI
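Hydroperoxide product was detected by ferrous iron/xylenol orange as the 573 to 405 nm absorbance ratio. Arachidonic acid at 40 uM (final) was turned over for 30 min at room temperature by 150 nM human 12hLO, pH 7.0 Hepes buffer, after 15 min compound preincubation.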
Hits are given with their value; [ ] = remark or other dose. Calls come from the whole dose curve; as a rule, active = well fitted curve in the direction sought with a large enough effect; inconclusive = small, poorly fitted or top-dose-only effect, or another doubt; inactive = no such curve, though single readings can be large; an effect the other way counts as inactive or inconclusive.

Screening CCOC(=O)CC(=O)CSc1nc2sc(C)cc2c(=O)n1Cc1ccco1 returned TDP1 cell CPT 16.4µM, TDP1 cell noCPT 23.1µM, RORg inh inconclusive, ELG1 DNA repair inconclusive, VP16 counter 22.4µM and 12-LOX inh inactive.
For CCCNC(=O)C(C)Sc1nc2ccc(F)cc2c(=O)[nH]1 (configuration not stated) the results were 12-LOX inh inactive.
`CCN1C(=O)Cc2cc(C(=O)NCc3ccc(F)cc3Cl)ccc21` gave 12-LOX inh inactive.
CCOC(=O)C1CCN(C(=O)CCc2nnc3ccc(N4CCC(C)CC4)nn23)CC1 was read as TDP1 cell CPT 18.4µM, TDP1 cell noCPT inconclusive, RORg inh inactive, ELG1 DNA repair inactive, VP16 counter inactive and 12-LOX inh inactive.
CCCCCCN1C[C@H](O)[C@@H](n2cc(COC(=O)c3ccccc3)nn2)C[C@@H]1c1ccc(Cl)cc1 was read as TDP1 cell CPT inconclusive, TDP1 cell noCPT inconclusive and 12-LOX inh inactive.
`Cc1cc2c(cc1NC(=O)c1ccc(C(C)(C)C)cc1)n(C)c(=O)c(=O)n2C` gave TDP1 cell CPT 23.1µM, TDP1 cell noCPT 25.9µM and 12-LOX inh inactive.
`CCc1nc2c(OCc3ccc(C(F)(F)F)cc3)cccn2c1N(C)C(=O)c1ccc(C)cc1` gave TDP1 cell CPT 23µM, TDP1 cell noCPT 23µM and 12-LOX inh inconclusive.
Screening CCCCCCCCN1C(=O)[C@H](CC(=O)NCc2cccc(C(F)(F)F)c2)C[C@@]2(C(=O)OC)CCCCC=C12 returned TDP1 cell CPT 20.6µM, TDP1 cell noCPT inconclusive and 12-LOX inh inactive.
For COc1ccc(-c2cc(-c3ccc(O)cc3)nc(N)c2C#N)cc1OC the results were TDP1 cell CPT inconclusive, TDP1 cell noCPT inconclusive, RORg inh inactive, ELG1 DNA repair inactive, VP16 counter inactive and 12-LOX inh inactive.
For O=C(NC(=S)Nc1ccccc1[N+](=O)[O-])c1ccccc1 the results were TDP1 cell CPT inactive, TDP1 cell noCPT inactive, RORg inh inconclusive, ELG1 DNA repair inconclusive, VP16 counter 2µM and 12-LOX inh inconclusive.
`COCCn1c(=O)c(-c2ccccc2)nc2cncnc21` gave TDP1 cell CPT inactive, TDP1 cell noCPT inactive, RORg inh inactive, VP16 counter inactive and 12-LOX inh inconclusive.
O=C1CC2(CCN(Cc3cccc4ccccc34)CC2)Oc2ccccc2N1 was read as 12-LOX inh inactive.
`CCc1c(N)nc(N)nc1Nc1ccccc1Cl` gave TDP1 cell CPT 18.4µM, TDP1 cell noCPT 20.6µM and 12-LOX inh inactive.
For O=C(Cc1ccc(Cl)cc1)Nc1ccc2oc(-c3ccccc3)nc2c1 the results were TDP1 cell CPT inactive, TDP1 cell noCPT inconclusive and 12-LOX inh inactive.
O=C(Cn1nc(-c2ccc(Br)cc2)ccc1=O)NCc1ccc2c(c1)OCO2 was read as 12-LOX inh inactive.
Screening CCOC(=O)c1c(CS(=O)(=O)c2ccccc2)n(C)c2cc(Br)c(O)c(CN(C)C)c12 returned TDP1 cell CPT 14.6µM, TDP1 cell noCPT 13µM, RORg inh inactive, ELG1 DNA repair inactive, VP16 counter inactive and 12-LOX inh inactive.
Cc1ccn2cc(-c3cccc(S(=O)(=O)N4CCCCC4)c3)nc2c1 was read as TDP1 cell CPT inactive, TDP1 cell noCPT inactive, RORg inh inactive, ELG1 DNA repair inactive, VP16 counter inactive and 12-LOX inh inactive.
For COc1ccc(S(=O)(=O)N2CCOCC2)cc1NC(=O)CCNC(=O)c1ccc([N+](=O)[O-])cc1 the results were TDP1 cell CPT inconclusive, TDP1 cell noCPT 7.3µM, ELG1 DNA repair inconclusive and 12-LOX inh inconclusive.
Screening O=C1CC(C2CCCO2)C(=O)N1c1ccc(Cl)c(Cl)c1 (configuration not stated) returned TDP1 cell CPT inconclusive, TDP1 cell noCPT inactive, RORg inh inconclusive, ELG1 DNA repair inconclusive, VP16 counter 11.2µM and 12-LOX inh inactive.
CCOC(=O)c1cccc(NC(=O)N2CC(CC)Oc3ccccc32)c1 (configuration not stated) was read as TDP1 cell CPT inconclusive, TDP1 cell noCPT 16.4µM and 12-LOX inh inactive.
COc1ccc(-c2cc(-c3ccccc3)nc(NN)n2)cc1OC was read as TDP1 cell CPT 3.66µM, TDP1 cell noCPT inconclusive, RORg inh inactive, ELG1 DNA repair inconclusive, VP16 counter inactive and 12-LOX inh inconclusive.
For Cc1sc2nc(SCC(=O)C(C)(C)C)n(Cc3ccco3)c(=O)c2c1C the results were TDP1 cell CPT 13µM, TDP1 cell noCPT 13µM, RORg inh inactive, ELG1 DNA repair inconclusive, VP16 counter inactive and 12-LOX inh inactive.
`CCn1c(COc2ccc(Cl)cc2Cl)nc2ccccc21` gave TDP1 cell CPT inconclusive, TDP1 cell noCPT inconclusive and 12-LOX inh inactive.
CC(NC(=O)CSc1nc(-c2cccs2)nc2ccccc12)c1ccco1 (configuration not stated) was read as 12-LOX inh inactive.
`O=C(Cn1cc(S(=O)(=O)Cc2ccc(F)cc2)c2ccccc21)NCc1ccccc1Cl` gave TDP1 cell CPT inconclusive, TDP1 cell noCPT 21µM and 12-LOX inh inconclusive.
For CN1C(=O)/C(=C/c2cn(CC(=O)NCc3ccco3)c3ccccc23)NC1=S the results were RORg inh inactive, ELG1 DNA repair inactive, VP16 counter inactive and 12-LOX inh inconclusive.
CC(OC(=O)c1cc2c(F)cccc2s1)C(=O)N1CCNC1=O (configuration not stated) was read as 12-LOX inh inactive.
